The whole screen tested about 16,000 compounds, of which about 4,000 (25%) were called active. Roughly 26% stayed inconclusive and do not appear here. Calls follow the shape of the dose curve; as a rule, active = well fitted curve in the direction sought with a large enough effect; inconclusive = small, poorly fitted or top-dose-only effect, or effect the other way; inactive = no such curve, though single readings can be large or run the other way. Only a sample is shown.

We go through 81 molecules from PubChem BioAssay AID1851 (National Center for Advancing Translational Sciences (NCATS), 2009).
% is scaled to controls: 0 for no effect and ±100 for the full control effect.

Chain of Cytochrome P450 2C9 (Homo sapiens) (P11712 whole entry, looked up): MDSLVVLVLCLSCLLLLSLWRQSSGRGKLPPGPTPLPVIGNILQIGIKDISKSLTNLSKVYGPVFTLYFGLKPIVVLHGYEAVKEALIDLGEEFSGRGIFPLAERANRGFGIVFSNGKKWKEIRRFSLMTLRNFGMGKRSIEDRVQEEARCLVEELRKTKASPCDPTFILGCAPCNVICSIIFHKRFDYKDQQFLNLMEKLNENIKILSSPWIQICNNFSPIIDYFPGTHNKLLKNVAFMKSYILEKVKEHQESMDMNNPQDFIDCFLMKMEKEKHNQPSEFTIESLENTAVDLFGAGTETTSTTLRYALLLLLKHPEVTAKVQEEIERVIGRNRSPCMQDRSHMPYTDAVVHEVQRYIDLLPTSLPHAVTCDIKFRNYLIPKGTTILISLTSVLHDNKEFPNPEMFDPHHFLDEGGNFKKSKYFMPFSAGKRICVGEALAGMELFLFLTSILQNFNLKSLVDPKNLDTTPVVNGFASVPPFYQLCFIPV

This experiment addresses Cytochrome P450 2C9 (Homo sapiens) (UniProt P11712). The experiment is described as follows: Cytochrome panel assay with activity outcomes. To be noted: recombinant CYP, pro-luciferin dealkylation, luminescence, p450-cyp2c9; series mostly up to 57.1 µM.
As usually defined, the AC50 is the midpoint of the concentration-response curve, whichever way the signal moves. As for `COc1ccc(O)c(/C=N/NC(=O)CSc2nnc(C)n2-c2ccccc2)c1`, the AC50 result is “inactive”.

On to `N[C@H](C(=O)O)C1[C@H](C(=O)O)[C@H]1C(=O)O` (stereo partly specified), for which the AC50 result is “inactive”.

For the molecule `Cc1cnc(CNc2ncncc2-c2ccoc2)cn1`, the activity, negative = inhibition is 6.74% [at 2.29 µM] (inactive).

Consider `CCC(Sc1nc(C)cc(=O)[nH]1)C(=O)Nc1nc2c(s1)CCCC2` (stereo unspecified), for which the concentration at half-maximal activity (AC50) is 7.94 µM (active).

In the case of `Cn1c([N+](=O)[O-])cnc1CN1CCN(CCO)CC1`, the activity, negative = inhibition is 8.6% [at 11.4 µM] (inactive).

Regarding `Cc1nnc(-c2cccc(Br)c2)c2cn(-c3ccc(Br)cc3)nc12`, the AC50 is 2 µM (active).

As for `CN(C)C(=O)c1ccc(-c2ccc3ncnc(NCCN4CCOCC4)c3c2)cc1`, the activity, negative = inhibition is 1.81% [at 2.29 µM] (inactive).

As to `Cc1cc(-c2cc(-c3ccc(Cl)cc3)nc(N)c2C#N)co1`, the AC50 was 11.2 µM (active).

In the case of `CS(=O)(=O)Nc1cccc(-c2ccc3ncnc(NC4CC4)c3c2)c1`, the activity, negative = inhibition is -17.7% [at 2.29 µM] (inactive).

Regarding `CCn1c(=O)[nH]c2cc(Cl)c(Cl)cc21`, the AC50 result is “inactive”.

Take `COc1ccc(CNc2ncnc3ccc(-c4ccccc4OC)cc23)c(OC)c1`: the AC50 was 0.398 µM (active).

As to `CN(C(=O)CN(CCO)CC(=O)N(C)C(C)(C)Cc1ccccc1)C(C)(C)Cc1ccccc1`, the AC50 entry was “inactive”.

In the case of `CC(C)(C)c1[nH]nc2c1C(c1ccc(OC(=O)c3ccco3)cc1)C(C#N)=C(N)O2` (stereo unspecified), the AC50 was 4.47 µM (active).

`COc1cc2c3c(c1OC)C1(C=CC(=O)C=C1)CC3N(C(=O)c1ccccc1)CC2` (stereo unspecified): the concentration at half-maximal activity (AC50) is 3.16 µM (active).

Take `COCCn1c(=O)c(-c2cccs2)nc2cnc(Oc3ccc(OC)cc3)nc21`: the AC50 was 5.01 µM (active).

As to `COc1cc(NC(=S)Nc2ccc(S(=O)(=O)N3CCOCC3)cc2)cc(OC)c1OC`, the AC50 was 15.8 µM (active).

Regarding `Cc1ccc(C(=O)C2=C(O)C(=O)N(CCCn3ccnc3)C2c2ccc(OC(C)C)cc2)o1` (stereo unspecified), the AC50 is 11.2 µM (active).

With `Cc1cccc(NC(=S)N2CCC(N(C)CC3CCCO3)CC2)c1C` (stereo unspecified), the AC50 entry was “inactive”.

In the case of `CC(=O)OC[C@@H]1O[C@H](C/C=N\OCC[C@H]2C=C[C@H](OC(C)=O)[C@@H](COC(C)=O)O2)C=C[C@@H]1OC(C)=O`, the activity, negative = inhibition was 19.9% [at 11.4 µM] (inactive).

With `COc1ccc(NC(=S)N(CCc2nc3cc(C)c(C)cc3[nH]2)Cc2cccnc2)cc1`, the AC50 was 7.94 µM (active).

As to `COc1n[nH]c2nncnc12`, the AC50 result was “inactive”.

As to `S=C(NCc1ccccn1)Nc1cccc(Cl)c1`, the AC50 entry was “inactive”.

For `O=C1C=C(NCC2CCCO2)C2(CCCCC2)O1` (stereo unspecified), the AC50 result is “inactive”.

For the molecule `Cc1ccc(S(=O)(=O)Nc2ccccc2C(=O)c2ccc(C)c(C)c2)cc1`, the activity, negative = inhibition is 5.56% [at 11.4 µM] (inactive).

Turning to `COC(=O)[C@@]1(Cc2ccc(OC)cc2)[C@H]2c3cc(C(=O)N4CCCC4)n(Cc4ccc(Cl)c(C(F)(F)F)c4)c3C[C@H]2CN1C(=O)c1ccccc1`, the AC50 was 20 µM (active).

As to `CN(C)c1ncc2nc(-c3ccc(Cl)cc3)c(=O)n(Cc3ccc(F)cc3)c2n1`, the AC50 result was “inactive”.

`CC1=CC(=O)CC(C)(C)[C@]1(O)/C=C\C(C)=C\C(=O)O`: the activity, negative = inhibition is 9.93% [at 11.4 µM] (inactive).

For the molecule `O=C1[C@H]2[C@H]3[C@H](O)[C@H](O)C/C(=N/OC[C@@H](O)COCc4ccco4)[C@@H]3CC[C@@H]2C(=O)N1Cc1ccc2c(c1)OCO2`, the activity, negative = inhibition is 3.23% [at 11.4 µM] (inactive).

Turning to `Cc1cc2nc3[nH]c4c(Cl)cc(Cl)cc4c3nc2cc1C`, the activity, negative = inhibition was -11.6% [at 11.4 µM] (inactive).

In the case of `COc1ccc(S(=O)(=O)N2CCC(N3CCCCC3)CC2)cc1`, the AC50 entry was “inactive”.

Regarding `CC(C)(C)[C@@]1(O)CCN2C[C@@H]3c4ccccc4CCc4cccc(c43)[C@@H]2C1`, the AC50 is 1.58 µM (active).

`CCCCCCCCCCCCCCCCCCOC[C@@H](COP(=O)([O-])OCC[N+](C)(C)C)OC`: the AC50 result was “inactive”.

With `CN1CCCC[C@@H]1CCN1c2ccccc2Sc2ccc(S(C)=O)cc21` (stereo partly specified), the AC50 result was “inactive”.

As to `COc1ccccc1-c1nccc(NCc2cccnc2)n1`, the activity, negative = inhibition was -15.5% [at 2.29 µM] (inactive).

As to `CN1CCN(c2ncncc2-c2ccc(C(=O)N(C)C)cc2)CC1`, the activity, negative = inhibition is 16.3% [at 2.29 µM] (inactive).

As to `FC(F)(F)c1nnc2c(Sc3ccc(Cl)cc3)nc3ccccc3n12`, the AC50 result was “inactive”.

In the case of `Cc1ccc2nc(NC(=O)CSc3nc4c(c(=O)n3C)SC(C)C4)sc2c1` (stereo unspecified), the AC50 was 1.78 µM (active).

With `COc1cc(OC)c(C2N(c3cc(C)on3)C(=O)C3CCCN32)cc1OC` (stereo unspecified), the AC50 result is “inactive”.

Take `O=C(C(Cc1ccccc1)N1C(=O)C2C3CCC(C3)C2C1=O)N1CCCCC1` (stereo unspecified): the AC50 entry is “inactive”.

For the molecule `CC(=O)c1ccc(NC(=O)C(Cc2ccccc2)NC(=O)c2ccco2)cc1` (stereo unspecified), the AC50 was 14.1 µM (active).

As to `COc1ccc(C[C@@](C)(N)C(=O)O)cc1OC`, the activity, negative = inhibition was -19.4% [at 25.6 µM] (inactive).

With `CC1(CC(=O)O)O[C@H]2CCCCC[C@H]2O1` (stereo partly specified) (tested in a mixture with another compound), the activity, negative = inhibition was 1.04% [at 11.4 µM] (inactive).

Regarding `COc1ccccc1CNc1ncnc2ccc(-c3ccccc3OC)cc12`, the concentration at half-maximal activity (AC50) was 0.794 µM (active).

In the case of `O=C(O)[C@@H]1[C@H](C(=O)O)[C@H]2C(=O)C=C[C@H]1N2Cc1ccccc1`, the activity, negative = inhibition was 4.11% [at 11.4 µM] (inactive).

Consider `O=C(Oc1ccccc1)N1CCC2(CC1)CN(c1ccccn1)C2`, for which the AC50 entry was “inactive”.

In the case of `Cc1cc(NC(=O)CN2C(=O)NC(C)(c3ccc(OC(F)F)cc3)C2=O)no1` (stereo unspecified), the AC50 entry is “inactive”.

For the molecule `N#Cc1cccc(-c2nc3cnc(N4CCOCC4)nc3n(C3CC3)c2=O)c1`, the AC50 entry is “inactive”.

Regarding `O=C1CCCCC(=O)c2ccccc2N1`, the AC50 entry was “inactive”.

Turning to `COc1ccc(S(=O)(=O)NNC(=O)C2Cc3c(ccc4ccccc34)O2)cc1` (stereo unspecified), the AC50 is 7.94 µM (active).

As to `COc1cccc2c1C(=O)c1c(O)c3c(c(O)c1C2=O)C[C@](O)(C(=O)CO)C[C@H]3O[C@@H]1C[C@H](N)[C@H](O)[C@H](C)O1`, the activity, negative = inhibition is -8.75% [at 25.6 µM] (inactive).

Consider `COc1ncc2ncc(=O)n(Cc3cccs3)c2n1`, for which the AC50 result is “inactive”.

As for `N#CCCn1c(=O)c(-c2cc(F)cc(F)c2)nc2cnc(Nc3ccccc3)nc21`, the AC50 entry was “inactive”.

Turning to `Cc1cccc(C(=O)N2CCN(c3ccc([N+](=O)[O-])c(NCc4ccco4)c3)CC2)c1`, the AC50 was 3.55 µM (active).

Consider `CC(=O)NCCc1c[nH]c2ccc(O)cc12`, for which the AC50 result is “inactive”.

Regarding `CSc1cccc(NC(=O)OC2CCCCCCCCCCC2)c1`, the activity, negative = inhibition is -17.7% [at 11.4 µM] (inactive).

Turning to `CCCCCCCCCCCCCCCC(=O)NC(C)C`, the AC50 result was “inactive”.

With `Cc1ccccc1-n1ncc2c(SCC(=O)N3c4ccccc4CC3C)ncnc21` (stereo unspecified), the AC50 is 10 µM (active).

`CC(=O)OC[C@@H]1O[C@H](C/C=N\O[C@@H]2O[C@H](COC(C)=O)[C@@H](OC(C)=O)[C@H](OC(C)=O)[C@H]2OC(C)=O)C=C[C@@H]1OC(C)=O`: the activity, negative = inhibition was 4.96% [at 11.4 µM] (inactive).

With `Cc1ccc(S(=O)(=O)N[C@H]2COC(=O)[C@H](C)COC(=O)[C@H](C)NC(=O)C/C=C\[C@H]2C)cc1`, the activity, negative = inhibition was 2.34% [at 11.4 µM] (inactive).

On to `CCS(=O)(=O)N1CCCC(C(=O)NCCCOC(C)C)C1` (stereo unspecified), for which the AC50 result is “inactive”.

`O=C(C/C=N/OCc1ccc(F)cc1Cl)c1cnc(-c2ccccc2)s1`: the AC50 is 3.98 µM (active).

For the molecule `COc1cc(C2SCCCCCCCCCCSC(c3ccc(O)c(OC)c3)SCCCCCCCCCCS2)ccc1O` (stereo unspecified), the activity, negative = inhibition is 10.3% [at 11.4 µM] (inactive).

Turning to `Cc1ncn(-c2ccccc2O)c1C`, the activity, negative = inhibition is 9.91% [at 11.4 µM] (inactive).

`CC(=O)Nc1cccc(C(=O)OC(C(=O)c2ccc(C)c(C)c2)c2ccccc2)c1` (stereo unspecified): the half-maximal activity concentration (AC50) was 3.98 µM (active).

Consider `COC(=O)c1c(-c2ccc3ccccc3c2)csc1NC(=O)Cc1ccc(OC)c(OC)c1`, for which the AC50 was 0.447 µM (active).

With `CCn1cc(C(=O)O)c(=O)c2cc(F)c(N3CCN[C@@H](C)C3)c(F)c21`, the AC50 result was “inactive”.

As to `COc1cccc(Nc2ncc3nc(C)c(=O)n(C)c3n2)c1`, the AC50 result is “inactive”.

Take `CCCSc1nc(C)cc(C)c1C(N)=O`: the AC50 entry was “inactive”.

Take `CN(CCCNC(=O)c1cccn2c(=O)c3ccccc3nc12)Cc1ccccc1`: the AC50 is 17.8 µM (active).

For the molecule `Cc1cc(=O)oc2cc(O)c(CN(C)CC(=O)O)cc12`, the activity, negative = inhibition is -0.896% [at 11.4 µM] (inactive).

On to `NNC(=O)CCc1ccc2ccc3ccccc3c2c1`, for which the AC50 is 1.58 µM (active).

As for `Cc1nc(N2CCOCC2)nc(N2CCN(c3ccccc3)CC2)c1[N+](=O)[O-]`, the half-maximal activity concentration (AC50) is 3.16 µM (active).

Regarding `C[C@@H]1[C@H]2CC[C@@H]3[C@@H]4CC=C5C[C@@H](N(C)C)CC[C@]5(C)[C@@H]4CC[C@@]32CN1C`, the AC50 entry was “inactive”.

Regarding `Cc1cccc(NC(=O)C2(c3ccccc3)CC2(Cl)Cl)c1` (stereo unspecified), the half-maximal activity concentration (AC50) was 2 µM (active).

Turning to `O=C1CC(NCCC2=CCCCC2)C(=O)N1c1cccc(Cl)c1Cl` (stereo unspecified), the AC50 is 14.1 µM (active).

For `O=C(N/N=C/c1ccc(F)cc1)c1ccc(Br)cc1`, the AC50 result is “inactive”.

For the molecule `CN(C)C(=O)c1ccc(-c2nc(NCc3cccs3)c3ccccc3n2)cc1`, the activity, negative = inhibition was -26.2% [at 2.29 µM] (inactive).

As for `Cc1ccccc1NC(=O)C(C)c1cccc(C(=O)c2ccccc2)c1` (stereo unspecified), the AC50 is 3.16 µM (active).

Take `O=C(c1ccc(C(F)(F)F)cc1)c1c[nH]c(C(=O)NCCCn2ccnc2)c1`: the AC50 is 1.12 µM (active).

As to `CCn1c(=O)[nH]c2ccccc21`, the AC50 entry was “inactive”.

On to `CCN(Cc1ccccc1)Cc1cccc([N+](=O)[O-])c1`, for which the AC50 was 10 µM (active).
